# Laboratory results published in PubChem BioAssay AID648 (SRMLSC, 2007).
# Screen size: about 86,000 compounds; about 920 (1.1%) were called active. Shown is part of a subset that was picked to be rich in actives. A number with no mark means an inactive call.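 The calls were made as follows: active = viability at or below 30%; inactive = viability above 30%.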
# Assay: inhibitors of HUVEC proliferation, primary screen, cell-based, 384-well (AID 648);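 also: 100% = median luminescence of DMSO-only cell control wells on each plate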
# Conditions: CellTiter-Glo luminescence, 72 h, hits give low values, screened at 10 µM (by protocol)
row,Structure (SMILES),viability
1,Cc1ccc(S(=O)(=O)/N=C(\CN2CCOCC2)N2CCOCC2)cc1,89.5%
2,O=C(NCCN1CCOCC1)c1c(F)c(F)c(F)c(F)c1F,94.7%
3,Cc1ccc(CNC(=O)CCNS(=O)(=O)c2cccc3nonc23)cc1,95.1%
4,Cc1nc2cc(-c3ccc(F)cc3)nn2c(N2CCOCC2)c1C,98.8%
5,O=C(CCN1c2ccccc2Sc2ccccc21)Nc1ccccc1,84.5%
6,O=S(=O)(NC1CCCCC1)c1ccc(F)c2ccccc12,81.9%
7,COC(=O)c1ccccc1NC(=O)Cc1ccccc1OC,91.1%
8,COc1cccc2c1OCC1COc3c(c(=O)n(C)c(=O)n3C)C21 (stereo not drawn),104%
9,C=CCn1c(N)c(S(=O)(=O)c2cccs2)c2nc3ccccc3nc21,107%
10,O=C(Nc1ccc2nc3n(c(=O)c2c1)CCCCC3)c1ccccc1Cl,109%
11,Cc1ccc(C(=O)NCC2CCCO2)o1 (stereo not drawn),106%
12,COn1c(=O)c(=O)n(OC)c2ccccc21,105%
13,N#CCSc1nc2c(c(=O)n1Cc1ccccc1)C1(CCCC1)Cc1ccccc1-2,101%
14,Fc1ccc(-n2c(Cc3ccccc3)nnc2SCc2nc(-c3ccc(Cl)cc3)no2)cc1,76.6%
15,CCNC(=O)NC(=O)C(C)OC(=O)c1cc(S(=O)(=O)N2CCCCCC2)ccc1OC (stereo not drawn),79.6%
16,CN=C1SC(CC(=O)Nc2ccc(C(=O)O)cc2)C(=O)N1C (stereo not drawn),88%
17,CCc1c(-c2ccccc2)nc(N)c(C#N)c1-c1cccs1,102%
18,Cc1ccc(NC(=O)CCN2CCc3ccccc3C2)cc1,103%
19,CCn1nnnc1SCC(=O)c1ccc(C)cc1C,92.1%
20,Cc1ccc2oc(=O)c3cnn(CC(=O)N(Cc4ccco4)C4CCCCC4)c3c2c1,84%
21,CCc1nnc(NC(=O)CSc2nc3ccccc3c(=O)n2CCCOC)s1,90.7%
22,COc1ccc(-c2n[nH]c(C)c2-c2ccc(OC)c(OC)c2)c(O)c1,48.7%
23,Cc1cc(C)n(-c2nc(SCC(=O)N3CCCC3)c3c4c(sc3n2)CCCC4)n1,16.2% (active)
24,COC(=O)C(C(=O)Nc1cccc(C)n1)C1CCCCCC1 (stereo not drawn),88.7%
25,Cc1cc(C)cc(NC(=O)c2cccc(NC(=O)C3C4CC5OC(=O)C3C5C4)c2)c1 (stereo not drawn),92.7%

row,Structure (SMILES),viability
1,N#CCSc1nc2ccc(N3CCOCC3)cc2c(=O)n1CCc1ccccc1,90.5%
2,CCOC(=O)c1cc2c(ccn2C)n1CC(=O)N1CCC(C)CC1,93.4%
3,CC(=O)Oc1ccc(C(C)=O)c2c1OCCO2,82.4%
4,CCN(CC)C(=O)CC1(c2ccccc2OC)CCOC(C(C)C)C1 (stereo not drawn),103%
5,c1ccc2c(c1)C(=NC1CCCCC1)NC2=NC1CCCCC1,26.7% (active)
6,COC(=O)c1c(C)c(C)nc(N)c1C#N,104%
7,Clc1ccc(COn2c(-c3ccc(Cl)cc3Cl)nc3ncccc32)cc1,86%
8,O=C(Nc1ccccc1)c1ccc2c(c1)OCO2,94%
9,OCCNc1nc2ccccc2n1-c1ncnc2sc3c(c12)CCC3,4.2% (active)
10,CCCCOC(=O)Cn1c(=N)n(CCN(CC)CC)c2ccccc21,104%
11,CC1(C)NC(=O)N(CCCCSc2ccc(Cl)cc2)C1=O,97.1%
12,COc1ccc(CCNC(=O)CN(c2ccccc2)S(C)(=O)=O)cc1OC,94.6%
13,CCC1(C)Cc2c(sc3nc(SC)nc(N)c23)CO1 (stereo not drawn),93.2%
14,COc1cc2c(cc1OC)C(C(C)C)=NC(C)(C)C2,90.5%
15,O=S(=O)(NCC1OCCc2ccccc21)c1ccccc1 (stereo not drawn),104%
16,COc1ccccc1C(=O)N1CC2(C)CC1CC(C)(C)C2 (stereo not drawn),94%
17,Cc1nc2nc(COc3ccccc3)[nH]n2c(=O)c1C,88.1%
18,COc1ccc(Cl)cc1C(=O)NCC#N,91.6%
19,CCSc1nnc(NC(=O)Cc2ccccc2OC)s1,93.5%
20,Cc1ccc(O/C=C2\OC(=O)c3ccccc32)cc1,98.2%
21,O=C(NCc1ccccc1)C1CCCN(S(=O)(=O)c2cccs2)C1 (stereo not drawn),93%
22,Cc1ccc(C(CC(=O)O)Nc2nc(N3CCCCC3)nc(N3CCCCC3)n2)cc1 (stereo not drawn),99.9%
23,C=CCn1c(N)c(C(=O)OCC(C)C)c2nc3ccccc3nc21,66.4%
24,COc1cccc(NC(=O)Cc2ccc(C)cc2)c1,95.9%
25,Cc1cc(NC(=O)CCC(=O)N(CC(=O)NCC2CCCO2)c2ccccc2C)no1 (stereo not drawn),105%

row,Structure (SMILES),viability
1,Cc1nc2ccccc2c(=O)n1CCCn1ccnc1,92.5%
2,CCN1CCN(C(c2cccnc2)c2cc(Cl)c3cccnc3c2O)CC1 (stereo not drawn),74.6%
3,N#Cc1c(NC(=O)CSc2nc3ccccc3c(=O)n2Cc2ccco2)sc2c1CCCC2,58.5%
4,CC(C)c1ccc(OCC(O)Cn2cnc3ccccc32)cc1 (stereo not drawn),84.8%
5,CC(C)(C)C1CCc2c(sc3nc(SCC(N)=O)nc(N)c23)C1 (stereo not drawn),48.8%
6,COc1nc(NC2CCCCC2)nc(N2CCCCCC2)n1,77.8%
7,c1ccc(-c2nc(NCc3ccco3)c3ccccc3n2)cc1,85.5%
8,CC(C)(O)C(=O)NN(C(=O)c1ccccc1)c1cccc(Br)c1,109%
9,CC(=O)Oc1cc2c(C(=O)NCCN3CCOCC3)c(C)oc2c2ccccc12,4.78% (active)
10,O=C(CO/N=C/c1ccccc1O)NNC(=O)c1ccccc1Cl,97.1%
11,CC(C)NC(=O)C(=O)NCCN1CCN(S(=O)(=O)c2ccc(Cl)cc2)CC1,114%
12,CCC1(C)Cc2c(sc3nc4n(c(=O)c23)CCCS4)CO1 (stereo not drawn),101%
13,C=C(C)COc1ccc(-c2n[nH]c(C)c2-c2ccccc2)c(O)c1,54%
14,O=C(NCC1CCCO1)c1ccc2ccccc2n1 (stereo not drawn),89.6%
15,Cc1nc(Nc2ccc3c(c2)OCCO3)c2nnn(Cc3ccccc3Cl)c2n1,29.5% (active)
16,CCCN(Cc1cc2cccc(C)c2[nH]c1=O)S(C)(=O)=O,95.8%
17,COCCNc1nc(-n2nc(C)cc2C)nc2sc3c(c12)CCCC3,78%
18,Cc1ccc(OCC(=O)N/N=C\c2ccco2)c(C)c1,93%
19,Cc1ccc(NC(=S)NC(NC(=O)Cc2cccc3ccccc23)C(Cl)(Cl)Cl)cc1 (stereo not drawn),4.6% (active)
20,O=C(O)[C@@H]1CCCN1c1ncnc2sc3c(c12)CCC3,99%
21,O=C1CCCc2c1[nH]c1ccc(Br)cc21,16.3% (active)
22,Cc1ccc(C2(C(F)(F)F)N=C3Sc4cc(C)cc(C)c4N3C(=O)N2)cc1 (stereo not drawn),21.8% (active)
23,Oc1c(CN2CCN(c3ccc(F)cc3)CC2)cc(Cl)c2cccnc12,5.81% (active)
24,Cc1c(C=O)c2ccccn2c1C(=O)c1ccncc1,97%
25,O=C(O)CCN=C1CCc2ccccc2N1,95.7%

row,Structure (SMILES),viability
1,COc1ccc([N+](=O)[O-])cc1C1NN=C(c2cccc3ccccc23)S1 (stereo not drawn),81.9%
2,COc1ccc(-n2c(SCC(=O)Nc3sc4c(c3C#N)CCCC4)nnc2-c2ccc(O)cc2)cc1,3.66% (active)
3,COc1ccccc1/C=C/C1=NC(=C\N(C)C)/C(=O)O1,90.8%
4,Nc1c(C(=O)NCc2ccccc2)sc2nc3c(cc12)C(=O)CCC3,84.8%
5,CC(C)c1cc(C(=O)O)n[nH]1,90.3%
6,CC(C)NS(=O)(=O)c1ccc(NC(=O)C2CCCCC2)cc1,106%
7,Cc1ccc(S(=O)(=O)NCCSC(C)(C)C)cc1,103%
8,CCOC(=O)c1nnn(-c2nonc2-n2cccc2)c1CN1CCC(C(=O)OCC)CC1,92.5%
9,OCCN1CCOCCOCCN(CCO)CCN(CCO)CC1,105%
10,Cc1cc(=O)oc2cc(OCC3CC(c4ccccc4Cl)=NO3)ccc12 (stereo not drawn),44.4%
11,c1ccc(-n2nc3ccccc3n2)cc1,94.1%
12,Cc1ccccc1N1CCN(CCCOc2ccc3c(C)cc(=O)oc3c2)CC1,25.2% (active)
13,OC(COc1ccccc1)Cn1cc(Br)cn1 (stereo not drawn),99.8%
14,CC(Oc1ccc(Cl)cc1)c1ccnn1S(C)(=O)=O (stereo not drawn),73.7%
15,Cc1cc(N)n2nc(-c3ccc(C(C)(C)C)cc3)cc2n1,24.9% (active)
16,Fc1ccccc1/C=C1\CCCC2=C1Nc1ncnn1C2c1ccccc1F (stereo not drawn),13% (active)
17,COc1ccc(/C=C/C(=O)Nc2c(C)nn(C)c2C)cc1COc1ccc(Br)cc1,46.5%
18,O=C(Nc1cccc(NC(=O)c2ccco2)c1)c1cnccn1,83.6%
19,N=c1c2c(-c3ccccc3)c(-c3ccccc3)n(Cc3ccccc3)c2ncn1CCCO,1.91% (active)
20,CCNS(=O)(=O)c1ccc(NC(=O)Nc2cccc(C(F)(F)F)c2)cc1,29.7% (active)
21,C#CCNc1nc(C(C)C)nc2c1nnn2Cc1ccccc1F,127%
22,CCn1c(COc2ccc(OC)cc2)nnc1SCC(=O)Nc1cc(OC)ccc1OC,98%
23,Cc1[nH]n(-c2cccc(Cl)c2)c(=O)c1-c1ccc(Cl)cc1,63.2%
